Common to all, as to experiment: yeast three-hybrid, YBZ-1, SC-Leu-His + 0.5 mM 3-AT, 4 days
What all share (details): tags: N-Gal4 AD-HA kept; label: inside an RPR1-promoter hybrid RNA with tandem MS2 sites; ssRNA

One test deals with PUM1 PUF domain R4-RMR (Homo sapiens, UniProt Q14671 828-1176, N971R;H972M;Q975R). An outline of the steps: (§1)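 The interaction score is the log change in how often each variant appears, from input to selection. Frequencies came from PCR-amplified, Illumina-sequenced repeat regions of Pumilio-1 PUF domain libraries grown in strain YBZ-1 (LexA–MS2 coat fusion, HIS3 reporter) alongside matching RNA elements. Input plates were SC-Leu and selection plates were SC-Leu-His + 0.5 mM 3-AT, each for four days, and the log2 calculation used a pseudocount of 1 where a variant was absent.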

For a further test, the target named is PUM1 PUF domain R4-ARG (Homo sapiens, UniProt Q14671 828-1176, N971A;H972R;Q975G). An outline of the steps:
as §1

For the next test, the target named is PUM1 PUF domain R4-NPG (Homo sapiens, UniProt Q14671 828-1176, H972P;Q975G). An outline of the steps: as §1
PUM1 PUF domain R4-NPG, sequence (Q14671 828-1176 H972P/Q975G): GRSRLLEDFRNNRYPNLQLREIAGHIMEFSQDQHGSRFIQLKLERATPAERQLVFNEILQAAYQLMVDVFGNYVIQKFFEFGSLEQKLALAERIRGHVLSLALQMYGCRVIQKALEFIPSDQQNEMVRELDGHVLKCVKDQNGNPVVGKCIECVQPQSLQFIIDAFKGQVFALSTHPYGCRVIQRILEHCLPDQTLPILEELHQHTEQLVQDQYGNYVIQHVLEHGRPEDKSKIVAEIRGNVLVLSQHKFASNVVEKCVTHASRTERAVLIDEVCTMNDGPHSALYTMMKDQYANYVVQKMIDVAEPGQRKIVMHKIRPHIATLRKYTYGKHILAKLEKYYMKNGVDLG
Another test deals with PUM1 PUF domain R4-GSQ (Homo sapiens, UniProt Q14671 828-1176, N971G;H972S). An outline of the steps: as §1
The next test deals with PUM1 PUF domain R5-RAV (Homo sapiens, UniProt Q14671 828-1176, C1007R;R1008A;Q1011V). An outline of the steps: as §1
A further test has as its target PUM1 PUF domain R3-EYS (Homo sapiens, UniProt Q14671 828-1176, C935E;R936Y;Q939S). An outline of the steps: as §1
In the next test the target is PUM1 PUF domain R3-IFS (Homo sapiens, UniProt Q14671 828-1176, C935I;R936F;Q939S). An outline of the steps:
as §1

In the next test the target is PUM1 PUF domain R5-EFW (Homo sapiens, UniProt Q14671 828-1176, C1007E;R1008F;Q1011W). An outline of the steps:
as §1

A further test has as its target PUM1 PUF domain R4-SRE (Homo sapiens, UniProt Q14671 828-1176, N971S;H972R;Q975E). An outline of the steps:
as §1

For a further test, the target named is T1, PUM1 PUF domain R6-NFT (Homo sapiens, UniProt Q14671 828-1176, Y1044F;Q1047T).
T1 sequence: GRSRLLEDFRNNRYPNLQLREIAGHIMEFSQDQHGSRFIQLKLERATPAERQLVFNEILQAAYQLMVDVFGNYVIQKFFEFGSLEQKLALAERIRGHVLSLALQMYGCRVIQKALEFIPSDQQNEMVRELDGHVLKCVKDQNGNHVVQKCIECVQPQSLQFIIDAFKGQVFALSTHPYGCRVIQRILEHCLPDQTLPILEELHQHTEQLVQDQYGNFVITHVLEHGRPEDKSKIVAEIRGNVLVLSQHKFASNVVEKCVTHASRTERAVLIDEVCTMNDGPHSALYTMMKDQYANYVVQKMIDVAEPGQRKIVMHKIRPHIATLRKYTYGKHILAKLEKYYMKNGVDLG
An outline of the steps: as §1

The next test addresses PUM1 PUF domain R3-ESL (Homo sapiens, UniProt Q14671 828-1176, C935E;R936S;Q939L). An outline of the steps: as §1
For another test, the target named is PUM1 PUF domain R8-VYF (Homo sapiens, UniProt Q14671 828-1176, N1122V;Q1126F). An outline of the steps: as §1
For a further test, the target named is PUM1 PUF domain R8-RWP (Homo sapiens, UniProt Q14671 828-1176, N1122R;Y1123W;Q1126P). An outline of the steps: as §1
For another test, the target named is PUM1 PUF domain R3-ART (Homo sapiens, UniProt Q14671 828-1176, C935A;Q939T). An outline of the steps: as §1
Another test has as its target PUM1 PUF domain R8-PYL (Homo sapiens, UniProt Q14671 828-1176, N1122P;Q1126L). An outline of the steps:
as §1

Another test has as its target PUM1 PUF domain R8-RYN (Homo sapiens, UniProt Q14671 828-1176, N1122R;Q1126N). An outline of the steps: as §1
The target in the next test is PUM1 PUF domain R7-EPW (Homo sapiens, UniProt Q14671 828-1176, S1079E;N1080P;E1083W). An outline of the steps: as §1
Another test concerns the target PUM1 PUF domain R7-RGW (Homo sapiens, UniProt Q14671 828-1176, S1079R;N1080G;E1083W). An outline of the steps: as §1
The next test deals with PUM1 PUF domain R7-KFY (Homo sapiens, UniProt Q14671 828-1176, S1079K;N1080F;E1083Y). An outline of the steps: as §1
Another test addresses PUM1 PUF domain R5-NIL (Homo sapiens, UniProt Q14671 828-1176, C1007N;R1008I;Q1011L). An outline of the steps:
as §1

The source of these data is article PMC8384837, “Expanding the binding specificity for RNA recognition by a PUF domain”.

PUM1 PUF domain R4-ARG, sequence (Q14671 828-1176 N971A/H972R/Q975G): as the sequence (Q14671 828-1176 H972P/Q975G) above, with N144A, P145R counted along it

Regarding “GGCUAGAACUAGUGGAUCCCCCGGCGCCCGGCGGCUCGAGCCCGGGUAAGUGUACAUAGUCUGCAUGCCGCCGGGCGCCAUGCCUGCAGGUCGACUCUAGAAAACAUG”, the binding signal with PUM1 PUF domain R4-RMR was 2.94 log2 enrichment (interaction score); with PUM1 PUF domain R4-ARG it was 1.86 log2 enrichment (interaction score); in the test with PUM1 PUF domain R4-NPG it was 1.42 log2 enrichment (interaction score); with PUM1 PUF domain R4-GSQ it was 3.24 log2 enrichment (interaction score).
As to “GGCUAGAACUAGUGGAUCCCCCGGCGCCCGGCGGCUCGAGCCCGGGUAAGUGUCAAUAGUCUGCAUGCCGCCGGGCGCCAUGCCUGCAGGUCGACUCUAGAAAACAUG”, the binding signal with PUM1 PUF domain R5-RAV is 2.94 log2 enrichment (interaction score).
As for “GGCUAGAACUAGUGGAUCCCCCGGCGCCCGGCGGCUCGAGCCCGGGUAAGUGUAAGUAGUCUGCAUGCCGCCGGGCGCCAUGCCUGCAGGUCGACUCUAGAAAACAUG”, the results for the binding signal in the test with PUM1 PUF domain R3-EYS and in the test with PUM1 PUF domain R3-IFS were 4.44 log2 enrichment (interaction score) and 5.56 log2 enrichment (interaction score), respectively.
Turning to “GGCUAGAACUAGUGGAUCCCCCGGCGCCCGGCGGCUCGAGCCCGGGUAAGUGUGAAUAGUCUGCAUGCCGCCGGGCGCCAUGCCUGCAGGUCGACUCUAGAAAACAUG”, the binding signal in the test with PUM1 PUF domain R5-EFW was 4.12 log2 enrichment (interaction score).
On to “GGCUAGAACUAGUGGAUCCCCCGGCGCCCGGCGGCUCGAGCCCGGGUAAGUGUAUAUAGUCUGCAUGCCGCCGGGCGCCAUGCCUGCAGGUCGACUCUAGAAAACAUG”, for which the binding signal in the test with PUM1 PUF domain R4-ARG is 1.79 log2 enrichment (interaction score); with PUM1 PUF domain R4-NPG, 3.81 log2 enrichment (interaction score); with PUM1 PUF domain R4-GSQ, 0.64 log2 enrichment (interaction score).
Turning to “GGCUAGAACUAGUGGAUCCCCCGGCGCCCGGCGGCUCGAGCCCGGGUAAGUGUAAAUAGUCUGCAUGCCGCCGGGCGCCAUGCCUGCAGGUCGACUCUAGAAAACAUG”, the binding signal with PUM1 PUF domain R4-SRE was 3.49 log2 enrichment (interaction score); in the test with PUM1 PUF domain R4-ARG it was 4.57 log2 enrichment (interaction score); in the test with PUM1 PUF domain R6-NFT it was 4.45 log2 enrichment (interaction score); with PUM1 PUF domain R3-ESL it was 2.59 log2 enrichment (interaction score); with PUM1 PUF domain R8-VYF, 2.23 log2 enrichment (interaction score); with PUM1 PUF domain R4-NPG it was 2.63 log2 enrichment (interaction score). For the same sequence, the binding signal in the test with PUM1 PUF domain R8-RWP was 3.02 log2 enrichment (interaction score); with PUM1 PUF domain R3-ART, 3.43 log2 enrichment (interaction score); with PUM1 PUF domain R5-EFW it was 4.47 log2 enrichment (interaction score); in the test with PUM1 PUF domain R8-PYL it was 2.9 log2 enrichment (interaction score); with PUM1 PUF domain R8-RYN, 5.13 log2 enrichment (interaction score).
As to “GGCUAGAACUAGUGGAUCCCCCGGCGCCCGGCGGCUCGAGCCCGGGUAAGUUUAAAUAGUCUGCAUGCCGCCGGGCGCCAUGCCUGCAGGUCGACUCUAGAAAACAUG”, the values for the binding signal in the test with PUM1 PUF domain R7-EPW and in the test with PUM1 PUF domain R7-RGW were 2.81 log2 enrichment (interaction score) and 3.68 log2 enrichment (interaction score), respectively.
With “GGCUAGAACUAGUGGAUCCCCCGGCGCCCGGCGGCUCGAGCCCGGGUAAGUGUAAUUAGUCUGCAUGCCGCCGGGCGCCAUGCCUGCAGGUCGACUCUAGAAAACAUG”, the binding signal with PUM1 PUF domain R3-ART was 0.34 log2 enrichment (interaction score).
Turning to “GGCUAGAACUAGUGGAUCCCCCGGCGCCCGGCGGCUCGAGCCCGGGUAAGUCUAAAUAGUCUGCAUGCCGCCGGGCGCCAUGCCUGCAGGUCGACUCUAGAAAACAUG”, in the test with PUM1 PUF domain R7-KFY, the binding signal is 3.1 log2 enrichment (interaction score).
“GGCUAGAACUAGUGGAUCCCCCGGCGCCCGGCGGCUCGAGCCCGGGUAAGUAUAAAUAGUCUGCAUGCCGCCGGGCGCCAUGCCUGCAGGUCGACUCUAGAAAACAUG”: the binding signal with PUM1 PUF domain R7-KFY was 2.56 log2 enrichment (interaction score).
Consider “GGCUAGAACUAGUGGAUCCCCCGGCGCCCGGCGGCUCGAGCCCGGGUAAGCGUAAAUAGUCUGCAUGCCGCCGGGCGCCAUGCCUGCAGGUCGACUCUAGAAAACAUG”, for which the binding signal with PUM1 PUF domain R8-VYF is 2.73 log2 enrichment (interaction score); with PUM1 PUF domain R8-RWP it was 5 log2 enrichment (interaction score); in the test with PUM1 PUF domain R8-PYL, 3.48 log2 enrichment (interaction score); in the test with PUM1 PUF domain R8-RYN it was 6.46 log2 enrichment (interaction score).
On to “GGCUAGAACUAGUGGAUCCCCCGGCGCCCGGCGGCUCGAGCCCGGGUAAGUGUUAAUAGUCUGCAUGCCGCCGGGCGCCAUGCCUGCAGGUCGACUCUAGAAAACAUG”, for which the binding signal with PUM1 PUF domain R5-NIL is 3.18 log2 enrichment (interaction score).
